High-throughput results: PubChem BioAssay, Broad Institute
Only a selection was taken, and hits are over-represented in it overall.
IDE exosite inh – displaces the probe from the exo-site of human IDE; z-score at 20 µM; purified IDE, FL-6b probe fluorescence polarization; hits give low values; actives 6.3% (n = 17,000); AID 1259349;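 active = z-score of -3 or lower, meaning strong loss of probe binding signal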;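 note: His-tagged human IDE residues 42-1019 made in E. coli with 30 nM FL-6b probe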
Target sequence (P14735 42-1019 limits assumed): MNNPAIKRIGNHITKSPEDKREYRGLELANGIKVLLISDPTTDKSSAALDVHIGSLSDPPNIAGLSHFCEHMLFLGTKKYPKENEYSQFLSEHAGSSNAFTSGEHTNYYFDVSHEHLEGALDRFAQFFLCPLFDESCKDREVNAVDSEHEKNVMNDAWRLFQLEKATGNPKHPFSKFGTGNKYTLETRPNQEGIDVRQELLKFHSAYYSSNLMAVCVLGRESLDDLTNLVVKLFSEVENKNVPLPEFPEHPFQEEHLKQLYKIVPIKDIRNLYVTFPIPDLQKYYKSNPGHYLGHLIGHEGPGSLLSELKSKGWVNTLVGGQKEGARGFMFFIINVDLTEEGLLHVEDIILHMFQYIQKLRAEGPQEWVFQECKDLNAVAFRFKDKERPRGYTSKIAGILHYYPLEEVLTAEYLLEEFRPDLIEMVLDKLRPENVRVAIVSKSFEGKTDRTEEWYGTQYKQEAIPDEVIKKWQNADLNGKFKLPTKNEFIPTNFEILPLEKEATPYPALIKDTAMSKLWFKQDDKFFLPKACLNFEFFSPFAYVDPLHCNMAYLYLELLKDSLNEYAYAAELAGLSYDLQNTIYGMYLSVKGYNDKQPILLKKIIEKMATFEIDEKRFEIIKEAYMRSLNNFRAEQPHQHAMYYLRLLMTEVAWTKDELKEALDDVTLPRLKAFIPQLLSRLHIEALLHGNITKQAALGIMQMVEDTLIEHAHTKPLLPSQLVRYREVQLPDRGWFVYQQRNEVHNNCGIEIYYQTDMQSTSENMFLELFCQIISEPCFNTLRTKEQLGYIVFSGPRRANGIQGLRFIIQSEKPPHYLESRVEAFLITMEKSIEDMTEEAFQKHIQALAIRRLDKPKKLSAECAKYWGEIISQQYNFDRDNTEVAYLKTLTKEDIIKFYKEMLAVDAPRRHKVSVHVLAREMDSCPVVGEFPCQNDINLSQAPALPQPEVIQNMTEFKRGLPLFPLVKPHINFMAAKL
* hit, by the source's call.

SMILES	IDE exosite inh
CN1C(=O)c2cc(NS(=O)(=O)c3cccc(F)c3)ccc2OC[C@@H]2O[C@H](CC(=O)NCCN3CCCCC3)CC[C@H]21	-0.325
Cc1cccc(-c2ccc([C@H]3[C@@H](CO)N4CCCCN(Cc5cncnc5)C[C@@H]34)cc2)c1	-1.13
CCCC#Cc1ccc([C@H]2[C@@H](CO)N3C(=O)CN(C(=O)c4ccc(F)cc4)C[C@@H]23)cc1	0.455
COCC(=O)N1[C@@H](C#N)[C@@H](c2ccc(C3=CCCC3)cc2)[C@@H]1CO	4.65
O=C(NC[C@H]1N[C@@H](CO)[C@H]1c1ccc(-c2ccccc2F)cc1)c1ccccn1	-2.49
COCC(=O)N1CC2(C1)[C@H](c1ccc(-c3cccc(F)c3)cc1)[C@@H](CO)N2C(=O)C1CC1	-0.387
COc1ccccc1NC(=O)N1C[C@@H](C)[C@H](OC)CN(C)C(=O)c2cc(NC(=O)c3cnccn3)ccc2OC[C@H]1C	0.545
COc1ccccc1-c1ccc(C2[C@H]3CNC[C@@H]2N3C(=O)Nc2ccccc2F)cc1 (stereo partly drawn)	-10.7*
OC[C@H]1[C@H](c2ccc(-c3ccccc3F)cc2)[C@H]2CN(Cc3ccncc3)CCCCN21	-3.27*
CC(C)NC(=O)N1CCCCN2[C@H](CO)[C@H](c3ccc(C#Cc4ccccc4F)cc3)[C@@H]2C1	-6.42*
Cc1ccccc1-c1ccc([C@H]2[C@H]3CN(C(=O)Nc4ccccc4)CCCCN3[C@H]2CO)cc1	0.801
CO[C@H](CN(C)Cc1cc(F)ccc1F)[C@H](C)CN([C@H](C)CO)S(=O)(=O)c1ccc(C)cc1	0.567
O=S(=O)(c1cccc(F)c1)N1CC[C@@H]2[C@H](CO)Nc3ccc(Br)cc3[C@@H]21	1.49
O=C(NC[C@H]1N[C@@H](CO)[C@H]1c1ccc(-c2ccc(F)cc2)cc1)c1ccccn1	5.69
COc1ccc(S(=O)(=O)N2[C@@H]3CNC[C@H]2C3c2ccc(-c3ccncc3)cc2)cc1 (stereo partly drawn)	3.14
O=C(c1cnccn1)N1CC(=O)N2[C@H](CO)[C@@H](c3ccc(C#CCC4CCCC4)cc3)[C@@H]2C1	2.12
C[C@@H]1CN([C@H](C)CO)C(=O)c2cc(NC(=O)c3ccncc3)ccc2O[C@@H](C)CCCCO[C@H]1CN(C)Cc1ccc(Cl)c(Cl)c1	0.524
N#C[C@H]1[C@@H](c2ccc(/C=C/c3ccccc3)cc2)[C@@H](CO)N1C(=O)Cc1ccccn1	-3.72*
COCC(=O)N1CC[C@@H]2[C@H](CO)Nc3ccc(C#Cc4ccc(F)cc4)cc3[C@@H]21	1.52
COc1ccc([C@@H]2C/C=C\C[C@H](c3ccc4c(c3)OCO4)NC(=O)CCC(=O)N2)c(OC)c1	0.957
O=C(C1CCOCC1)N1CC(=O)N2[C@H](CO)[C@@H](c3ccc(C#CC4CC4)cc3)[C@@H]2C1	-0.176
COCC#Cc1ccc([C@H]2[C@@H](CO)N3CCCCN(S(=O)(=O)c4ccccc4C)C[C@@H]23)cc1	4.1
Cc1ccccc1-c1ccc([C@H]2[C@@H](CO)N3CCCCN(S(C)(=O)=O)C[C@H]23)cc1	-7.66*
O=C(CC1CC1)N1CC2(C1)[C@@H](c1ccccc1)[C@H](CO)N2C(=O)c1ccccn1	-0.564
CCOC(=O)c1cc2c(c(-c3cccc(-c4cccc(F)c4)c3)n1)[C@H](CCO)N(S(=O)C(C)(C)C)C2 (stereo partly drawn)	-0.255
SMILES	IDE exosite inh
N#C[C@@H]1[C@H](c2ccccc2C2=CCCCC2)[C@@H](CO)N1C(=O)c1ccccn1	-0.906
COCC(=O)N1CC(=O)N2[C@H](C1)[C@@H](c1ccc(C#Cc3cccnc3)cc1)[C@@H]2CO	-0.0665
CCC(=O)N1CC(=O)N2[C@H](C1)[C@H](c1ccc(C#Cc3cccnc3)cc1)[C@@H]2CO	-3.03*
CS(=O)(=O)N1[C@H](C#N)[C@@H](c2ccc(-c3ccccc3F)cc2)[C@H]1CO	-2.13
COc1ccccc1CNC(=O)C[C@@H]1CC[C@@H]2[C@@H](COc3ccc(NC(C)=O)cc3C(=O)N2C)O1	1.78
CN(C)C(=O)c1cccc(-c2ccc(C3[C@H]4CNC[C@@H]3N4C(=O)Nc3cccc(Cl)c3)cc2)c1 (stereo partly drawn)	-0.236
COc1ccccc1C#Cc1ccc([C@H]2[C@@H](C#N)N(C(=O)C3CC3)[C@H]2CO)cc1	-8.96*
CN(C)C(=O)c1ccc(-c2ccc([C@@H]3[C@@H](CO)N4CCCCN(C(=O)C5CC5)C[C@H]34)cc2)cc1	3.15
Cc1cccc(-c2ccc([C@H]3[C@H](CO)N4CCCCN(C(=O)c5cccnc5)C[C@@H]34)cc2)c1	1.15
CC(C)NC(=O)N(C)C[C@@H]1Oc2ccc(NC(=O)Cc3ccccc3)cc2CC(=O)N([C@@H](C)CO)C[C@H]1C	1.11
O=C(c1ccccc1)N1CC(=O)N2[C@H](CO)[C@H](c3ccc(/C=C/c4ccccc4)cc3)[C@@H]2C1	-2.8
O=C1CN(Cc2ccc(F)cc2)C[C@H]2[C@@H](c3ccc(Br)cc3)[C@@H](CO)N12	2.43
Cc1cccc(-c2ccc([C@@H]3[C@@H](CO)N4CCCCN(Cc5ccncc5)C[C@H]34)cc2)c1	-5.02*
O=C(c1ccncc1)N1CCCCN2[C@H](C1)[C@@H](c1ccc(C#Cc3ccccn3)cc1)[C@@H]2CO	0.835
COc1cccc(S(=O)(=O)N2C[C@@H]3N[C@H](C2)C3c2ccc(-c3ccccc3OC)cc2)c1 (stereo partly drawn)	-2.23
CN(C)CC(=O)N1[C@H](CO)[C@@H](c2ccc(C#CC3CC3)cc2)[C@@H]1C#N	2.49
CCCNC(=O)N1CC(=O)N2[C@@H](CO)[C@@H](c3ccc(C#Cc4cccc(OC)c4)cc3)[C@@H]2C1	-1.33
N#C[C@@H]1[C@@H](c2ccc(-c3cncnc3)cc2)[C@H](CO)N1C(=O)CN1CCOCC1	2.65
C[C@@H]1CCCCO[C@H](CN(C)C(=O)Nc2cccc3ccccc23)[C@@H](C)CN([C@H](C)CO)C(=O)c2cc(NC(=O)CCC(F)(F)F)ccc2O1	-0.647
CCc1cnc(N2[C@H](C#N)[C@@H](c3ccc(C#CCC4CCCC4)cc3)[C@@H]2CO)s1	3.4
CCN(C[C@@H]1[C@@H](c2ccccc2)[C@H](CO)N1C(=O)COC)S(C)(=O)=O	1.02
C/C=C/c1ccc([C@H]2[C@@H](C#N)N(C(=O)Cc3ccccn3)[C@H]2CO)cc1	-2.01
COc1cccc(-c2ccc([C@H]3[C@H](CO)N4C(=O)CN(C(=O)C5CCC5)C[C@@H]34)cc2)c1	-6.77*
CC(C)CC#Cc1ccc([C@@H]2[C@H](CO)N3C(=O)CN(S(=O)(=O)c4cccc(F)c4)C[C@@H]23)cc1	-0.33
Cc1ccccc1S(=O)(=O)N1CCCCN2[C@@H](CO)[C@@H](c3ccc(-c4cccnc4)cc3)[C@@H]2C1	-14.4*
SMILES	IDE exosite inh
COc1ccccc1-c1ccccc1[C@@H]1[C@H](C#N)N(C(=O)C2CCC2)[C@H]1CO	3.29
O=S(=O)(Cc1ccccc1)N1CCCCN2[C@H](CO)[C@H](c3ccc(C#Cc4ccccc4)cc3)[C@@H]2C1	3.66
CC(C)NC(=O)N1[C@@H](CO)[C@H](c2ccccc2)[C@@H]1CN(C)C(=O)c1ccncc1	3.6
O=C(c1ccccc1)N1C[C@H]2[C@@H](c3ccccc31)[C@@H](CO)N2Cc1ccccn1	1.96
CCS(=O)(=O)Nc1ccc2c(c1)C(=O)N(C)[C@H]1CC[C@H](CC(=O)NCCCN3CCOCC3)O[C@H]1CO2	-0.206
C/C=C/c1ccc([C@@H]2[C@@H](CO)N3C(=O)CN(C(=O)Nc4ccccc4F)C[C@@H]23)cc1	2.14
CCCNC(=O)N1CC(=O)N2[C@@H](CO)[C@H](c3ccc(C#Cc4cccc(OC)c4)cc3)[C@@H]2C1	-2.76
CC(C)NC(=O)N1CCCCN2[C@H](CO)[C@H](c3ccc(C#CC4CC4)cc3)[C@H]2C1	-1.75
